Laboratory results taken from PubChem BioAssay AID485290 (National Center for Advancing Translational Sciences (NCATS), 2010).
The campaign covered roughly 350,000 compounds. About 990 (0.28%) were called active. Inconclusive results (about 2%) are left out. Calls follow the shape of the dose curve; as a rule, active = well fitted inhibition curve with a large enough effect; inconclusive = small, poorly fitted or top-dose-only effect; inactive = no such curve, though single readings can be large or run the other way. Shown is part of a subset that was picked to be rich in actives.

Molecular target: Tyrosyl-DNA phosphodiesterase 1 (Homo sapiens) (UniProt Q9NUW8)
Sequence (Q9NUW8 whole entry, looked up): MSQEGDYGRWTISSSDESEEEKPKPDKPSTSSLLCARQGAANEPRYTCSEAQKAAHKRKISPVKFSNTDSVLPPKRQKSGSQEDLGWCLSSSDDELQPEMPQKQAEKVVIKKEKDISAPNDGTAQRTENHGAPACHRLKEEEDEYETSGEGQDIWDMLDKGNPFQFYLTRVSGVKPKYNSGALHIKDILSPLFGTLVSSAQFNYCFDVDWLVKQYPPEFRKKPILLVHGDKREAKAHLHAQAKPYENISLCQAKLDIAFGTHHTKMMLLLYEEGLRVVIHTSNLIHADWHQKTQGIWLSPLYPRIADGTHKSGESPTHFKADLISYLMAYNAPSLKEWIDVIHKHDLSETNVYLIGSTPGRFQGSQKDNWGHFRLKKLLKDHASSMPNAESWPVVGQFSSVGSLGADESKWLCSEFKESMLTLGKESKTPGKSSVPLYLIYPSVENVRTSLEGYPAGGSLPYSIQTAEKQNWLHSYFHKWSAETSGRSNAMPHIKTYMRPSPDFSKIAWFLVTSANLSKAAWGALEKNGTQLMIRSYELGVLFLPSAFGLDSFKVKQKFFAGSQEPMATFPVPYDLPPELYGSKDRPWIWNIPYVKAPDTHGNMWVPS
Test: qHTS Assay for Inhibitors of Tyrosyl-DNA Phosphodiesterase (TDP1); also: nearly all actives have a fitted effect of over 40% in size
Conditions: recombinant TDP1, AlphaScreen DNA substrate cleavage; series mostly up to 130 µM; activity change, negative = inhibition: at the top concentration
Description: NIH Molecular Libraries Probe Production Network [MLPCN]
NIH Chemical Genomics Center [NCGC]
Assay Provider: Yves Pommier and Christophe Marchand, National Cancer Institute
Assay Title: qHTS Assay for Inhibitors of Tyrosyl-DNA Phosphodiesterase (TDP1); also: nearly all actives have a fitted effect of over 40% in size
Human tyrosyl-DNA phosphodiesterase I (Tdp1) is a rational anticancer target because this enzyme is involved in the repair of DNA lesions created by the trapping of human DNA topoisomerase I (Top1) following treatment by anticancer agents such as camptothecins. Recombinant Tdp1 was expressed and purified from E. coli in the laboratory (Anthony et al, Nucleic Acids Research, 2007, Vol. 35, 4474-4484). A Tdp1 DNA substrate bearing a 5' biotin and a 3' phospho-tyrosine was obtained by custom synthesis. This oligonucleotidic DNA substrate was subsequently coupled to a fluorescein isothiocyanate (FITC) group via the free amino group present on the phospho-tyrosine. Tdp1 was screened against the NCGC small molecule library using the AlphaScreen (AS) detection method in which a streptavidin donor AS bead is bound at the 5' end and an anti-FITC AS acceptor bead is bound at the 3' end of the DNA oligonucleotidic substrate. In the presence of Tdp1, the enzyme cleaves the tyrosine-FITC group, leaving a 3' end phosphate on the DNA substrate. This cleavage reaction results in a loss of signal in AS.
[1] 3 ul of buffer is dispensed in columns 3 & 4 as negative control (no enzyme and maximum signal),
[2] 3 ul of enzyme (1 nM final) is dispensed in columns 1,2, 5-48,
[3] 1 ul of substrate (15 nM final) is dispensed throughout the plate,
[4] 1 ul of AS donor/acceptor bead mix (10 ug/ml final) is dispensed throughout the plate
3 ul of Tdp1 enzyme is dispensed to 1536-well Kalypsys black solid bottom plates. Compounds and controls (23 nl) are transferred via Kalypsys Pin Tool. The plates are incubated for 15 min at room temperature, and then 1 ul of substrate is added to start the reaction. After 5 min incubation at room temperature, 1 ul of AS donor/acceptor bead mix is added and the plates are further incubated for 10 min at room temperature. The detection is then performed on a PerkinElmer Envision reader.
% is scaled to controls: 0 for no effect and ±100 for the full control effect; potency is read from the fitted curve at half-maximal effect.

SMILES | activity change, negative = inhibition | Potency
Cc1ccc2nc(-c3ccncc3)cc(C(=O)Nc3ccncc3)c2c1 | 4.27% (inactive) | 
O=C(COC(=O)c1cccs1)NCc1cccs1 | -0.673% (inactive) | 
COc1ccc(NC(=O)CSc2nc(NS(=O)(=O)c3ccc(C)cc3)cc(=O)[nH]2)cc1 |  | 20 µM (active)
O=C(COC(=O)CCC(=O)c1cccs1)NCc1ccco1 |  | 22.4 µM (active)
CCOC(=O)c1ccccc1NC(=O)CSc1nc2ccccc2c(=O)[nH]1 | 5.13% (inactive) | 
Cc1ccc(-c2nnc3ccc(SCC(N)=O)nn23)cc1 | 3.35% (inactive) | 
CN1C(=O)/C(=C\c2ccc(-c3ccccc3)o2)SC1=S | 8.48% (inactive) | 
CC(=O)NS(=O)(=O)c1ccc(NC(=O)C2C3C=CC(C3)C2C(=O)O)cc1 (stereo not given) |  | 79.4 µM (active)
O=C(O)CCC(=O)N(Cc1ccccc1)Cc1ccccc1 | 2.81% (inactive) | 
Oc1ccc(/C=C/c2c(F)cccc2F)c2cccnc12 | -16.6% (inactive) | 
OCCNc1ncnc2oc(-c3ccco3)c(-c3ccco3)c12 | 0.0157% (inactive) | 
COc1cc(F)c(S(=O)(=O)N2CCCN(S(=O)(=O)c3ccc(N)cc3)CC2)c(F)c1 | 2.59% (inactive) | 
COc1ccc(C2Nc3ccccc3C(=O)N2Cc2ccc(CNC(=O)CO)cc2)cc1COc1ccc(NC(C)=O)cc1 (stereo not given) | -19.1% (inactive) | 
CCCCCCC1(C)NC(c2ccc3c(c2)OCO3)=CC(c2ccccc2O)N1 (stereo not given) | 1.74% (inactive) | 
CCOC(=O)C1=C(C)N=C2c3ccccc3C(=O)C2C1c1ccc(Br)cc1 (stereo not given) | 5.56% (inactive) | 
O=C(NCc1ccccn1)c1ccc2nc(-c3ccco3)c(-c3ccco3)nc2c1 |  | 8.91 µM (active)
C=CCCN(Cc1ccccc1)S(=O)(=O)c1ccccc1Br |  | 39.8 µM (active)
CCOC(=O)Cn1c(=O)n(-c2ccccc2OC)c2nc(-c3cccc(F)c3)nc(C(N)=O)c21 | 7.69% (inactive) | 
COc1ccc(C2Nc3ccccc3C(=O)N2Cc2ccccc2)cc1COc1ccc(C(N)=O)cc1 (stereo not given) | -0.753% (inactive) | 
Oc1ccc(Cl)cc1C1C=C(c2ccc3c(c2)OCO3)NC(c2c(F)cccc2Cl)N1 (stereo not given) | 3.95% (inactive) | 
COc1ccc(CCNc2ncnc3c2cnn3-c2ccc(C)cc2)cc1 | 2.6% (inactive) | 
COc1ccc(Cc2nc3ccc(C(=O)NCc4ccccc4Cl)cc3o2)cc1 | 2.96% (inactive) | 
O=C1c2ccccc2C(=O)N1c1ccc(S(=O)(=O)N2CCOCC2)c2ccccc12 | 2.45% (inactive) | 
COc1ccc(-c2cn3nc(N4CCCC(C(=O)NCCCOC(C)C)C4)sc3n2)cc1 (stereo not given) | 6.21% (inactive) | 
Oc1ccc(Br)cc1C1C=C(c2ccc3c(c2)OCO3)NC(c2ccc(Cl)cc2)N1 (stereo not given) | 2.78% (inactive) | 

SMILES | activity change, negative = inhibition | Potency
O=C(COc1ccccc1Cl)Nc1ccc2nc(SCC(=O)N3CCCC3)sc2c1 | 3.65% (inactive) | 
O=Cc1ccc(OCc2cn3ccccc3n2)cc1 | -7.14% (inactive) | 
COc1ccc(Nc2cc(C(=O)NCCCN(C)c3ccccc3)c3ccccc3n2)c(OC)c1 | 5.69% (inactive) | 
CCc1ccccc1NC(=O)c1ccc2nc(CCc3ccccc3)oc2c1 | -6.51% (inactive) | 
CCN1CCN(c2cc(C)c3cc(NC(=O)c4cc(Cl)ccc4OC)ccc3n2)CC1 | 5.88% (inactive) | 
Cc1nnc(SCC(=O)Nc2ccc(S(=O)(=O)Nc3ccc(Cl)nn3)cc2)s1 |  | 39.8 µM (active)
Cc1cc2c(s1)c1cnn(Cc3c(F)cccc3Cl)c(=O)c1n2C | 0.134% (inactive) | 
CCCC(=O)N1CCN(c2nc3c(OC)ccc(C)c3s2)CC1 | 0% (inactive) | 
CN(C)c1ccc(C(CNS(=O)(=O)c2cc(F)ccc2F)N2CCOCC2)cc1 (stereo not given) | 8.75% (inactive) | 
Cn1cccc1/C=C1\SC(=O)N(CC(=O)Nc2ccc(F)cc2)C1=O | 5.97% (inactive) | 
CO[C@@]12[C@@H](COC(N)=O)C3=C(C(=O)C(C)=C(N)C3=O)N1C[C@@H]1N[C@@H]12 |  | 35.5 µM (active)
Cc1ccccc1Nc1nc(-c2cccnc2)cs1 |  | 100 µM (active)
CCc1ccc(OCCCn2c(CCCNC(=O)C3CCCCC3)nc3ccccc32)cc1 | 1.74% (inactive) | 
N#Cc1ccc(OC2=NS(=O)(=O)c3ccccc32)cc1 | -0.673% (inactive) | 
Cc1cc(C(=O)OCC(=O)N2c3ccccc3NC(=O)C2(C)C)c(C)n1-c1ccccc1 | 10.8% (inactive) | 
COC(=O)c1ccccc1S(=O)(=O)Nc1ccc(OC)cc1 | 4.45% (inactive) | 
O=C(CNC(=O)c1ccccc1)OC(C(=O)Nc1cc([N+](=O)[O-])ccc1F)c1ccccc1 (stereo not given) | -0.0203% (inactive) | 
Oc1c(C(c2ccc(F)cc2)N2CCN(Cc3ccccc3)CC2)sc2nc(-c3ccco3)nn12 (stereo not given) | 2.6% (inactive) | 
N#Cc1nc(Nc2cccc(Cl)c2)nc(NC2CCCC2)n1 | -2.17% (inactive) | 
Brc1nc2ncnc(NCc3ccco3)c2[nH]1 | 1.07% (inactive) | 
COc1ccc(CCc2nc(-c3cccs3)no2)cc1 |  | 89.1 µM (active)
Cc1cnc(NC(=O)CSc2nnc(C)s2)s1 | 4.02% (inactive) | 
Cc1ccc(S(=O)(=O)NC(N)=NCCC[C@@H](NC(=O)CNC(=O)c2ccccc2)C(=O)Nc2cc(C(F)(F)F)ccc2Cl)cc1 | -0.119% (inactive) | 
O=C(NCc1ccc2c(c1)CCN2C(=O)c1ccccc1)Nc1cc(F)ccc1F | 8.11% (inactive) | 
CN(C)S(=O)(=O)c1cccc(-c2nn(-c3ccccc3)cc2/C=C2\SC(=S)N(CC(=O)O)C2=O)c1 | 0% (inactive) | 
